# Rows were chosen to be rich in hits. Some 7.6% of all compounds tested hit in one or more screens of this group.
# hERG WT inh: qHTS for Inhibitors of KCHN2 3.1: Wildtype qHTS. Voltage-gated inwardly rectifying potassium channel KCNH2 (Homo sapiens), Q12809. U2OS, BacMam KCNH2, thallium flux FluxOr; stronger effect = lower value. activity change, % at 1.84 µM. 0.37% of 340,000 active. AID 720551, 2013;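 active = maximum activity change below -70%; inconclusive = maximum activity change between -70% and -50%; inactive = maximum activity change above -50%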; also: % is scaled to controls: 0 for no effect and ±100 for the full control effect
# Target sequence (Q12809 whole entry, looked up): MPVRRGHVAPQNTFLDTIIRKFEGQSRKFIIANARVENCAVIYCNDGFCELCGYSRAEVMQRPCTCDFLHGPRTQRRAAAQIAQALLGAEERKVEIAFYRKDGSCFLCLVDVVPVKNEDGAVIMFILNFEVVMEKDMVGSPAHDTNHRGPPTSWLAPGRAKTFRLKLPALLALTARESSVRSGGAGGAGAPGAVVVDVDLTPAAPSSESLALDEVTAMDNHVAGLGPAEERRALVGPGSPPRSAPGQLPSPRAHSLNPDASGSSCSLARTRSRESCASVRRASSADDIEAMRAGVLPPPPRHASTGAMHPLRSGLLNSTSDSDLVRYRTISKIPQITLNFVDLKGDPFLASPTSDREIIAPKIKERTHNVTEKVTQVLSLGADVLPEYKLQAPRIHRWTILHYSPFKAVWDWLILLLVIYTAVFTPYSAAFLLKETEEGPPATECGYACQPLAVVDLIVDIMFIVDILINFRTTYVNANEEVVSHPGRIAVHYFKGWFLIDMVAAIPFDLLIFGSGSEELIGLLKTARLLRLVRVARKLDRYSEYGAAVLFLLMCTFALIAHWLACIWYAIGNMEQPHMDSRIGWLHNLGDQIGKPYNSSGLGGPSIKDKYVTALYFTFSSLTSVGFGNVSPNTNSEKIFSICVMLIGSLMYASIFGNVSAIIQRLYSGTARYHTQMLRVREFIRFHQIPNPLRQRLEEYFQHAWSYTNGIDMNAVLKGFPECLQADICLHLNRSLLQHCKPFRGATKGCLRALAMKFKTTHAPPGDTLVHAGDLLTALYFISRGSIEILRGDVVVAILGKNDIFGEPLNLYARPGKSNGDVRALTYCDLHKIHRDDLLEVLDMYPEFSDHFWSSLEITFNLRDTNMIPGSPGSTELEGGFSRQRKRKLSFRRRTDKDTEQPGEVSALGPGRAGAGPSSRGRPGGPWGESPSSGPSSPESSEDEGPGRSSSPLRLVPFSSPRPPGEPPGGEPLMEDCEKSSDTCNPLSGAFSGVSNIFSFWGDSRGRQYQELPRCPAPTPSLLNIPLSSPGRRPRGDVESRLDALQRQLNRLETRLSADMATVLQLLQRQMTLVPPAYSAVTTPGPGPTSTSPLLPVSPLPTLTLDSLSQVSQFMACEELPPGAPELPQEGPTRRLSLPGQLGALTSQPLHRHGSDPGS
#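 U2OS cells transduced with wild-type KCNH2 virus are loaded with FluxOr dye for 45 min, and thallium flux is measured in kinetic reads before and after stimulation buffer. Rate constants are normalized to DMSO controls.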
# KB-3-1 tox: qHTS assay for MDR1-selective chemotherapeutics: Primary screen using the parental adenocarcinoma cell KB-3-1; KB-3-1 viability, CellTiter-Glo ATP luminescence, 72 h; 1.4% of 400,000 active; Potency, µM (highest dose often 46.1 µM), most hits filed as cytotoxic; AID 1347075, 2019; also: potency is read from the fitted curve at half-maximal effect; % is scaled to controls: 0 for no effect and ±100 for the full control effect; nearly all actives have a fitted effect of over 60% in size
#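 Viability of parental KB-3-1 cells, measured by CellTiter-Glo luminescence, followed a 72 h incubation at 37 °C with pinned compounds in phenol-red-free DMEM containing 10% FBS.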
# MCF10A rerep: A quantitative high throughput screen for small molecules that induce DNA re-replication in MCF 10a normal breast cells; MCF 10A DNA re-replication, Hoechst nuclear intensity, 48 h; Potency, µM (highest dose often 46.1 µM), for the others: top-dose activity, positive = re-replication, most hits filed as activators; 2.9% of 350,000 active; AID 624296, 2012; also: potency is read from the fitted curve at half-maximal effect; % of control where 0% means no effect; nearly all actives have a fitted effect of over 50% in size
# KB-V1 cytotox: qHTS assay for MDR1-selective chemotherapeutics: Primary screen using the drug-selected MDR subline cells KB-V1 | 3.4% of 400,000 active | AID 1347076, 2019 | Potency, µM (titrated, usually from 46.1 µM), usual class: cytotoxic | KB-V1 MDR cells viability, CellTiter-Glo, 72 h; also: potency is read from the fitted curve at half-maximal effect; % is scaled to controls: 0 for no effect and ±100 for the full control effect; nearly all actives have a fitted effect of over 60% in size
#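 Readout: CellTiter-Glo luminescence, 10 min after addition. Cells: KB-V1 MDR subline, 72 h at 37 degrees C with compound. Analysis: corrected, normalized data fitted to concentration-effect curves.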
# SW480 rerep: A quantitative high throughput screen for small molecules that induce DNA re-replication in SW480 colon adenocarcinoma cells | SW480 DNA re-replication, Hoechst DNA content imaging, 48 h | Potency, µM (series often up to 46.1 µM), without a hit: at the top dose re-replication activation, actives largely listed as activators | 1.8% of 340,000 active | AID 624297, 2012; also: potency is read from the fitted curve at half-maximal effect; % of control where 0% means no effect; nearly all actives have a fitted effect of over 55% in size
#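 Treated cells incubate 48 hr (37 C, 5% CO2), are stained 40 min with Hoechst, and nuclear fluorescence is enumerated; a rise in nuclei with high DNA signal marks re-replication.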
# KCNH2 3.1 inh: qHTS for Inhibitors of KCHN2 3.1: Mutant qHTS | AID 720553, 2013 | activity change, % (tested at about 1.8 µM) | U2OS KCNH2 3.1, thallium flux FluxOr; stronger effect = lower value | 0.95% of 340,000 active;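 active = maximum activity change below -70%; inconclusive = maximum activity change from -70% to -50%; inactive = maximum activity change above -50%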;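 also: thallium influx rate constant from kinetic fluorescence after stimulation buffer; % is scaled to controls: 0 for no effect and ±100 for the full control effect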
#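 Thallium flux via FluxOr fluorescence (Red40 quencher, 45 min loading) in U2OS cells virally expressing the KCNH2 3.1 isoform (1.77 x 10^8 /mL virus, overnight at 37 C). Rate constants from 2-min kinetic reads post-stimulation, normalised to positive and negative controls.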
# * hit, by the source's call; i = inactive; ? = inconclusive; . = no result shown; [ ] = dose if it differs, or a comment. Unless noted, calls follow the shape of the dose curve; as a rule, active = well fitted curve in the direction sought with a large enough effect; inconclusive = small, poorly fitted or top-dose-only effect, or another doubt; inactive = no such curve, though single readings can be large; an effect the other way counts as inactive or inconclusive.
SMILES,hERG WT inh,KB-3-1 tox,MCF10A rerep,KB-V1 cytotox,SW480 rerep,KCNH2 3.1 inh
O=C1Nc2ccccc2/C1=C/c1ccccc1F,-10,i,?,i,?,-1
CN(C)S(=O)(=O)N1CCN(CC(=O)Nc2cc(Cl)ccc2Cl)CC1,7,i,18%,18µM*,6%,1
O=C(Nc1ccc(Cl)cc1Cl)c1ccc(-c2ccccc2)cc1,-3,i,1%,i,-4%,5
COc1cc(C(=O)Nc2nc(C)c(Cc3ccc4c(c3)OCO4)s2)cc(OC)c1OC,.,i,2.6µM*,1.5µM*,5.8µM*,-16
CCCn1c(N)c(C(=O)CN(C)CC(=O)Nc2ccccc2CC)c(=O)[nH]c1=O,7,i,0%,i,-11%,-27
O=C(N/N=C/c1c[nH]c2ccccc12)c1cc(Br)ccc1O,8,i,1%,i,?,-4
Cc1cc(C)c(NC(=O)CSc2nnc(CN3CCOCC3)n2C)c(C)c1,-2,i,-3%,i,29µM*,-26
O=C(CCNS(=O)(=O)c1ccc2c(c1)CCN2C(=O)C1CC1)Nc1ccc(F)cc1F,.,i,.,i,.,.
CC(=O)OCn1ncc(N2CCOCC2)c(Br)c1=O,-6,i,0%,i,2%,-5
O=S(=O)(c1ccc(-c2ccon2)s1)N1CCOCC1,-3,i,19%,i,0.58µM*,-1
COc1ccc(-c2ccnc(-c3ccc(O)cc3)n2)cc1,.,5.8µM*,2.1µM*,7.3µM*,8.2µM*,26
CC(C)=CCOc1ccc([C@@H]2COc3c(ccc4c3C=CC(C)(C)O4)C2)c(O)c1,5,?,21µM*,?,-11%,15
COc1ccc(NC(=O)C2(C)CCN2C(=O)c2ccc(C(C)(C)C)cc2)cc1OC (configuration not stated),.,15µM*,.,16µM*,.,.
O=C(NCc1ccccc1F)C1CCCN(C(=O)NC2CCCCC2)C1 (configuration not stated),3,i,12%,21µM*,-2%,4
Cc1[nH]nc(N)c1-c1ccc(Cl)cc1,9,i,1%,i,5%,2
Nc1cc(N)c2c(c1)C(=O)c1ccccc1-2,-131*,?,-5%,?,-1%,-198*
COc1ccccc1[C@@H]1C(c2cccc(C)c2)=NN(c2ccc(Br)cc2)[C@H]1C(=O)N1CCOC1=O,-18,i,?,i,21µM*,-16
CCOC(=O)c1c(NC(=O)COc2ccc(Cl)cc2C)sc2c1CCCCC2,.,i,.,i,.,.
O=C(CSc1nc2ccccc2c(=O)n1Cc1ccco1)Nc1cccc(O)c1,1,i,?,i,0%,-21
CN(C)CCCN(C(=O)c1ccco1)c1nc(-c2ccc(Cl)cc2)cs1,1,i,-2%,i,-8%,-80*
CCOC(=O)c1noc2nc(C)n(Cc3cccc(C#N)c3)c(=O)c12,.,i,.,?,.,.
CNC(=O)c1cccc(NC(=O)C(C)c2ccc3cc(OC)ccc3c2)c1 (configuration not stated),-21,i,-1%,?,-8%,1
c1cncc(CNc2ncnc3ccc(-c4ccc5c(c4)OCO5)cc23)c1,.,i,-11%,i,-10%,.
CCOc1cc(NC(=O)CC(C)C)c(OCC)cc1NC(=O)CCn1nnc2ccccc21,5,?,-2%,4.1µM*,-2%,-12
CS(=O)(=O)N(CC(=O)Nc1ccccc1-c1ccccc1)c1cccc(F)c1,4,i,0.65µM*,i,-11%,-5
SMILES,hERG WT inh,KB-3-1 tox,MCF10A rerep,KB-V1 cytotox,SW480 rerep,KCNH2 3.1 inh
Cc1cc(NC(=O)/C=C/c2ccc(Cl)cc2)no1,-2,i,9%,i,6.5µM*,-1
CCCCCOC(=O)Cn1c(=O)c2c(nc(N3CCOCC3)n2C)n(C)c1=O,-2,i,20%,16µM*,-17%,-5
CCOC(=O)c1[nH]c2ccccc2c1NC(=O)c1ccc(S(=O)(=O)N(C)C)cc1,-2,i,2%,i,0%,-5
O=C(NNc1ncnc2c1cnn2-c1cccc(Cl)c1)c1ccco1,4,i,?,i,21µM*,-8
CCCN(CCC)Cc1c(C(=O)N/N=C/c2ccco2)nnn1-c1nonc1N,23,i,-2%,i,-12%,11
Cc1cccc(OCC(=O)Nc2ccc3oc(-c4ccccc4F)nc3c2)c1,.,i,.,i,.,.
CC(C)(C)NC(=O)c1cnn(-c2ccccc2)c1C1CCN(C(=O)OC(C)(C)C)CC1,.,i,.,i,.,.
CCOc1ccc(NC(=O)CN2CCN(CC(=O)Nc3ccc4c(c3)OCO4)CC2)cc1,-120*,i,?,i,2%,-106*
CCOc1ccc(-c2nnn(CC#N)n2)cc1OC,2,?,10µM*,i,?,3
CCC(C)N(C(=O)Cn1nnc2ccccc21)C(C(=O)Nc1ccc(F)cc1)c1cccc(OC)c1 (configuration not stated),-2,i,22%,?,3%,-16
O=C(CCNS(=O)(=O)c1ccc(OC(F)(F)F)cc1)Nc1cccc(S(=O)(=O)N2CCCC2)c1,1,i,3%,i,-19%,16
O=[N+]([O-])c1cc(/C=N/O)ccc1SCc1ccccc1Cl,6,i,?,21µM*,?,-16
COc1cccc(N2CCN(C(=O)c3cc(C)oc3C)CC2)c1,-9,23µM*,?,15µM*,?,-4
Cc1nnc2c3ccccc3nc(Nc3ccccc3C(=O)O)n12,.,i,.,i,.,.
COc1cc(/C=N/NC(=O)COc2cc(C)cc(C)c2)ccc1OS(=O)(=O)c1ccc(C)cc1,1,i,25%,i,-34%,-16
COCCN(Cc1cc2cc(C)cc(C)c2nc1Cl)C(=O)Nc1ccccc1,-3,?,6%,5.8µM*,?,-6
Cc1cc(C)cc(-n2cccc2/C=C2/C(=N)N3C(=NC2=O)SN=C3S(C)(=O)=O)c1,-3,?,?,i,-50%,-1
COc1cccc(NC(=O)C2CCC(CNS(=O)(=O)c3csc(C(N)=O)c3)CC2)c1 (configuration not stated),.,i,.,i,.,.
CN1CCN(C=NC2=NN(c3cccc(C(F)(F)F)c3)CC2)CC1,2,?,6%,10µM*,-3%,8

# Screens: PubChem, National Center for Advancing Translational Sciences (NCATS)
